Measured values as given in PubChem BioAssay (EPA / NIEHS).
Several values for one entry are separate records, joined by “and”; a condition that tells them apart may be missing. Equal entries are not always repeated. More than one record can exist for a structure, and the calls need not agree. Activity calls are given as the source filed them. Rule for the calls: active = hit-call score of the fitted dose curve at least 0.9, where 1 is the maximum; inactive = score below 0.9.

Experiments:
[1] = biological target: Transcriptional activator Myb (Homo sapiens) (UniProt P10242); assay: ATG_Myb_CIS: Attagene CIS-FACTORIAL HepG2 Assay for human Myeloblastosis (Myb) Proto-Oncogene Transcription Factor (AID 2282986); conditions: HepG2 Attagene CIS-FACTORIAL Myb reporter transcription; actives raise or lower the signal
Sequence of Transcriptional activator Myb (Homo sapiens) (P10242 whole entry, looked up): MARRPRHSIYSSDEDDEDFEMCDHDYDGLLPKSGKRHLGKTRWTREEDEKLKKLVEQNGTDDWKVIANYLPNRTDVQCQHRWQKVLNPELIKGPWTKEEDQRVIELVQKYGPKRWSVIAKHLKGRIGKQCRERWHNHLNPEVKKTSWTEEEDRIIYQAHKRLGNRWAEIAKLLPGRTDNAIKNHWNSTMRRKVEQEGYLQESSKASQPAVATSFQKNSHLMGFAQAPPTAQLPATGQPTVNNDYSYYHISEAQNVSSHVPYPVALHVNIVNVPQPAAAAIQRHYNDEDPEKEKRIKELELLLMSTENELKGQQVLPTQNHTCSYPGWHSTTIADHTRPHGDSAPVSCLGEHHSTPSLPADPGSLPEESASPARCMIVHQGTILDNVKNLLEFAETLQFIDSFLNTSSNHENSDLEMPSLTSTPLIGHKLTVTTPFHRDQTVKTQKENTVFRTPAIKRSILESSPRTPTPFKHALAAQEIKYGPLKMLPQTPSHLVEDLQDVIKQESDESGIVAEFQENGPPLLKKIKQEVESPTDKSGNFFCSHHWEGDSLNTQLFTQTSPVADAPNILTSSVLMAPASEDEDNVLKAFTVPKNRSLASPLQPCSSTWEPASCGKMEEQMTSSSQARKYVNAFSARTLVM
Method in brief: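 Transiently transfected HepG2 cells, treated 24 h. Reporter mRNA quantified by RT-PCR/capillary electrophoresis; bidirectional fit relative to DMSO.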

[2] = biological target: Nuclear respiratory factor 1 (Homo sapiens) (UniProt Q16656); assay: ATG_NRF1_CIS: Attagene CIS-FACTORIAL HepG2 Assay for human Nuclear Respiratory Factor 1 (NRF1) Orphan Gene (AID 2282987); conditions: HepG2 NRF1 cis-element reporter, Attagene multiplex; actives raise or lower the signal
Sequence of Nuclear respiratory factor 1 (Homo sapiens) (Q16656 whole entry, looked up, the tested form may be a part): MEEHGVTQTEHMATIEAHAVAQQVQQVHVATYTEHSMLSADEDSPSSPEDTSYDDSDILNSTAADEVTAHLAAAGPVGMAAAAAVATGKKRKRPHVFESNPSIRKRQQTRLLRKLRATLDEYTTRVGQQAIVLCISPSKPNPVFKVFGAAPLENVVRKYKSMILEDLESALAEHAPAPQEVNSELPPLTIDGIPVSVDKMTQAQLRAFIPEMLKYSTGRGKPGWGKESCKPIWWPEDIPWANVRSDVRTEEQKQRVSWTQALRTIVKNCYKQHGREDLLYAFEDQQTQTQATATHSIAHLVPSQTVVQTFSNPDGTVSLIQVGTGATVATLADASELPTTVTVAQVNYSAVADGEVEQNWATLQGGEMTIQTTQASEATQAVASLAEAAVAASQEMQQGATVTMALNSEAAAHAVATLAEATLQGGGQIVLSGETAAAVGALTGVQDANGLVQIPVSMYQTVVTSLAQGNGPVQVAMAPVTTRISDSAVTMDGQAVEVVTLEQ
Method in brief: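 Cells (HepG2, transient MRTU transfection) are exposed to compound for 24 h, then RNA isolated and reporter mRNA amplified and fluorescently labelled. Fragments are separated by capillary electrophoresis; signal change is fitted bidirectionally relative to DMSO.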

[3] = biological target: Myc proto-oncogene protein (Homo sapiens) (UniProt P01106); assay: ATG_Myc_CIS: Attagene CIS-FACTORIAL HepG2 Assay for human Myelocytomatosis (Myc) Proto-Oncogene Transcription Factor (AID 2282990); conditions: HepG2, Attagene cis-reporter transcription factor activity; actives raise or lower the signal
Sequence of Myc proto-oncogene protein (Homo sapiens) (P01106 whole entry, looked up): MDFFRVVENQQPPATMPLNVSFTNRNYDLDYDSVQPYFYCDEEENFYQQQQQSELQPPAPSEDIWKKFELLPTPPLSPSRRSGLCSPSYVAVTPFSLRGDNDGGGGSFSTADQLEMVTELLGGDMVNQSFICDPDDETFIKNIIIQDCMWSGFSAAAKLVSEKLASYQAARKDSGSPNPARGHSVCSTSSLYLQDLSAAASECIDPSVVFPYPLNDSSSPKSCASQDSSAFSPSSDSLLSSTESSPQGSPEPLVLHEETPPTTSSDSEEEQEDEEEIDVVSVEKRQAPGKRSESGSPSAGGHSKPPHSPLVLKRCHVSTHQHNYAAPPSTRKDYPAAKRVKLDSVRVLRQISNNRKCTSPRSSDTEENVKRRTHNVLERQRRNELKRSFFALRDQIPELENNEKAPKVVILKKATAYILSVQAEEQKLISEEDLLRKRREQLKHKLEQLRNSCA
Method in brief: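 Transiently transfected HepG2 cells bearing cis-promoter reporter units for endogenous transcription factors; 24 h exposure. Reporter mRNA measured by RT-PCR, 6-FAM primer extension, HpaI cut and capillary electrophoresis; bidirectional fit relative to DMSO.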

[4] = ATG_NF_kB_CIS: Attagene CIS-FACTORIAL HepG2 Assay for human Nuclear Factor Kappa B (NF-kB) (AID 2282991); conditions: HepG2 Attagene cis-factorial NF-kB reporter mRNA; actives raise or lower the signal
Method in brief: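 Measures mRNA induction of an NF-kB-responsive cis-element reporter in HepG2 cells transfected with multiple reporter units, sampled 24 h post-dosing; quantified by fluorescence after RT-PCR and capillary electrophoresis, fitted for activation or inhibition against DMSO.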

[5] = ATG_NRF2_ARE_CIS: Attagene CIS-FACTORIAL HepG2 Assay for human Nuclear Factor Erythroid 2 Related Factor 2 (NFR2) response to Antioxidant Response Elements (ARE) (AID 2282992); conditions: HepG2 Attagene ARE/NRF2 reporter, transcription factor activity; actives raise or lower the signal;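 for AC50: reporter mRNA level measured by RT-PCR and capillary electrophoresis fluorescence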
Method in brief: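 Fluorescence intensity of reporter-specific cDNA fragments, separated by capillary electrophoresis, reflects mRNA induction in transfected HepG2 cells at 24 h. Activity is fitted bidirectionally, DMSO serving as baseline.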

[6] = ATG_Oct_MLP_CIS: Attagene CIS-FACTORIAL HepG2 Assay for human Octamer-Binding Transcription Factor (Oct) (AID 2282993); conditions: HepG2 Attagene cis-factorial Oct reporter, mRNA; actives raise or lower the signal
Method in brief: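 Read-out: reporter mRNA via RT-PCR plus capillary electrophoresis of 6-FAM-labelled fragments. Transiently transfected HepG2, 24 h exposure, endogenous TF activity on cis elements. Gain or loss of signal fitted relative to DMSO.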

[7] = biological target: Cellular tumor antigen p53 (Homo sapiens) (UniProt P04637); assay: ATG_p53_CIS: Attagene CIS-FACTORIAL HepG2 Assay for human p53 Transcription Factor (AID 2282994); conditions: HepG2 p53 cis-element reporter, Attagene mRNA; actives raise or lower the signal
Sequence of Cellular tumor antigen p53 (Homo sapiens) (P04637 whole entry, looked up): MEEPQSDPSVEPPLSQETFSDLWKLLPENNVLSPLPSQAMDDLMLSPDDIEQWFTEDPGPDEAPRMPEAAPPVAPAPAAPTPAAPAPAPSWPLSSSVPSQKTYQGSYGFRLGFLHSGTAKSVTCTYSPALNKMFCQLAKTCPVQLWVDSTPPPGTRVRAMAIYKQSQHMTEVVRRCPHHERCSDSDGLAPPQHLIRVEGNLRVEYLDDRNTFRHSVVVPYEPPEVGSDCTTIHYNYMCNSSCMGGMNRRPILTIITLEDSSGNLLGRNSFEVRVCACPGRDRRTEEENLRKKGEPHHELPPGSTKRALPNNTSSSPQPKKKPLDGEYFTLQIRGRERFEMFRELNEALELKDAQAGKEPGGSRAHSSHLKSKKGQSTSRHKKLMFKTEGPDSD
Method in brief: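 Transiently transfected HepG2 (multiple cis reporter transcription units); exposure 24 h; reporter RNA via RT-PCR, 6-FAM extension, 2 h HpaI digest at 37 C, CE detection; DMSO baseline.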

[8] = BSK_3C_TissueFactor: BioMAP Diversity Plus: 3C Assay for Tissue Factor Biomarker Activity (AID 2282997); conditions: BioMAP 3C HUVEC, tissue factor biomarker readout; actives raise or lower the signal
Method in brief: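 Cells used were primary human umbilical vein endothelial cells. They were dosed with chemical, and after 24 h Tissue Factor was quantified by ELISA. Curves were fitted bidirectionally with DMSO as baseline.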

[9] = BSK_3C_uPAR: BioMAP Diversity Plus: 3C Assay for Urokinase-type plasminogen activator receptor (uPAR) Biomarker Activity (AID 2282998); conditions: BioMAP 3C HUVEC, uPAR biomarker ELISA; actives raise or lower the signal
Method in brief: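 HUVEC primary cells; 24 h post-dose; uPAR by ELISA; gain or loss of signal fitted bidirectionally vs DMSO baseline.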

[10] = ATG_NFI_CIS: Attagene CIS-FACTORIAL HepG2 Assay for human Nuclear Factor I (NFI) (AID 2282989); conditions: HepG2 cis-regulatory reporter, NFI response element transcription; actives raise or lower the signal
Method in brief: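 Read-out: reporter mRNA via RT-PCR plus capillary electrophoresis with fluorescence detection. Transiently transfected HepG2 (endogenous TF activity on cis promoters), 24 h compound exposure; gain or loss of signal fitted against DMSO.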

Measured: AC50

CN(C)CCO
not listed: [10]
inactive: all other assays above

c1cc2ccc3cccc4ccc(c1)c2c34
active: [8] 5.47 µM
not listed: [10]
inactive: all other assays above

Cc1cccc([N+](=O)[O-])c1
not listed: [10]
inactive: all other assays above

O=C(NC(=O)c1c(F)cccc1F)Nc1cc(Cl)c(OC(F)(F)C(F)F)c(Cl)c1
active: [8] 1.03 µM
not listed: [7] | [10]
inactive: all other assays above

ClC1=C(Cl)[C@]2(Cl)[C@@H]3[C@@H]4C[C@@H]([C@H]5O[C@@H]45)[C@@H]3[C@@]1(Cl)C2(Cl)Cl
active: [5] 112 µM
not listed: [7] | [10]
inactive: all other assays above

CC(C)(O)C(=O)Nc1ccc([N+](=O)[O-])c(C(F)(F)F)c1
active: [5] 45.1 µM and 15.9 µM and 54.5 µM | [6] 38.9 µM
inactive: [1] | [2] | [3] | [5] | [6] | [8] | [9]

Sc1ccccc1
active: [5] 66 µM
inactive: [1] | [2] | [3] | [4] | [5] | [6] | [8] | [9]

O=NN(c1ccccc1)c1ccccc1
active: [5] 78.9 µM
not listed: [4] | [7] | [10]
inactive: all other assays above

C[C@]12CCC(=O)C=C1CC[C@@H]1[C@@H]2CC[C@]2(C)C(=O)CC[C@@H]12
not listed: [4] | [10]
inactive: all other assays above

CCOP(=S)(OCC)SCSC(C)(C)C
inactive: [1] | [2] | [3] | [5] | [6] | [8] | [9]
active: [5] 67 µM

C1CC2OC2CC1C1CO1 (stereo not drawn)
active: [5] 123 µM
not listed: [7] | [10]
inactive: all other assays above

ClC1=C(Cl)[C@]2(Cl)[C@@H]3[C@@H](Cl)[C@H]4O[C@H]4[C@@H]3C1(Cl)C2(Cl)Cl
active: [2] 150 µM | [5] 28.4 µM | [6] 60 µM
not listed: [7] | [10]
inactive: all other assays above

NS(=O)(=O)C(F)(F)C(F)(F)C(F)(F)C(F)(F)C(F)(F)C(F)(F)C(F)(F)C(F)(F)F
inactive: [1] | [2] | [3] | [4] | [6]
active: [3] 27.6 µM | [4] 60.1 µM and 253 µM | [5] 28.9 µM and 268 µM and 15.4 µM | [6] 50 µM | [8] 30.2 µM and 49.5 µM and 52.9 µM | [9] 29.9 µM and 42.3 µM and 44.1 µM

Clc1ccc(C(Cl)(Cl)Cl)cc1
not listed: [4] | [7]
inactive: all other assays above

Cc1cccc(C)c1N
not listed: [10]
inactive: all other assays above

Nc1ccc(-c2ccc(N)cc2)cc1
active: [8] 3.97 µM
not listed: [4] | [10]
inactive: all other assays above

CCC(C)c1cc([N+](=O)[O-])cc([N+](=O)[O-])c1O (stereo not drawn)
active: [5] 14.1 µM | [6] 16.4 µM | [9] 9.09 µM
not listed: [7] | [10]
inactive: all other assays above

O=S(=O)(O)C(F)(F)C(F)(F)C(F)(F)C(F)(F)C(F)(F)C(F)(F)F
active: [5] 132 µM [middle of 4 runs]
not listed: [10]
inactive: all other assays above
